# Measured values published in ChEMBL document CHEMBL3988442, “University of Dundee, Small-Polar-MMV Screening Library” (2021).
# For some assays here: Measured potencies and affinities stand elsewhere.
# Experiments:
# Set-up in all cases: scale not given: direction of the effect not stated beside the values
# [1] = target: Protein translocase subunit SecA (Escherichia coli (strain K12)) (UniProt P10408); experiment: Assay to Identify E. coli SecA ATPase Inhibitors; assay type: functional; conditions: 30 µM
# Sequence of Protein translocase subunit SecA (Escherichia coli (strain K12)) (P10408 whole entry): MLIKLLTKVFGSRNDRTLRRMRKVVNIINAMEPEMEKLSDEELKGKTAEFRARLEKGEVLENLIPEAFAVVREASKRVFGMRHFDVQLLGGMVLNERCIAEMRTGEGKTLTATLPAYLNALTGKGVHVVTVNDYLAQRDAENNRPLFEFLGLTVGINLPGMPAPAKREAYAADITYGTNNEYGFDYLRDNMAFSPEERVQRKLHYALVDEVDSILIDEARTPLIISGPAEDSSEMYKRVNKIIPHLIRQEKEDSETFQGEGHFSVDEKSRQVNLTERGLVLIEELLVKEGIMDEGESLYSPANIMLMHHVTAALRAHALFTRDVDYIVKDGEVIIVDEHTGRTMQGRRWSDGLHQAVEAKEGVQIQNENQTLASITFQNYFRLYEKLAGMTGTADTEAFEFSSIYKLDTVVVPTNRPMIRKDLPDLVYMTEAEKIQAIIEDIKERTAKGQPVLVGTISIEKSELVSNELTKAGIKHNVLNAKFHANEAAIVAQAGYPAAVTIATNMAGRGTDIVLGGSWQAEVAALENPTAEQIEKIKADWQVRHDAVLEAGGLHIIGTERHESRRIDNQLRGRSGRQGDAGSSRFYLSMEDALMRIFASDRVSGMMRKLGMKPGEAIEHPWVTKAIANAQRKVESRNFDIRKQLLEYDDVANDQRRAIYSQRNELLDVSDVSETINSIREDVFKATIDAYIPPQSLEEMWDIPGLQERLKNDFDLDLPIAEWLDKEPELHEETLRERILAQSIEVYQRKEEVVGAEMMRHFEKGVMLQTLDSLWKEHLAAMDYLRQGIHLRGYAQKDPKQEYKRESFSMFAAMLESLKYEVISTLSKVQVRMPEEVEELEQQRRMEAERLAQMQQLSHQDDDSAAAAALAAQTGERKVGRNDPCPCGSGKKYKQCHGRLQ
# [2] = target: T1, Ubiquitin-activating enzyme e1, putative (Leishmania donovani (strain BPK282A1)) (UniProt E9BSI1); experiment: Leishmania donovani Ubiquitin Activating Enzyme (LdE1); assay type: functional; conditions: 30 µM
# T1 sequence (whole entry): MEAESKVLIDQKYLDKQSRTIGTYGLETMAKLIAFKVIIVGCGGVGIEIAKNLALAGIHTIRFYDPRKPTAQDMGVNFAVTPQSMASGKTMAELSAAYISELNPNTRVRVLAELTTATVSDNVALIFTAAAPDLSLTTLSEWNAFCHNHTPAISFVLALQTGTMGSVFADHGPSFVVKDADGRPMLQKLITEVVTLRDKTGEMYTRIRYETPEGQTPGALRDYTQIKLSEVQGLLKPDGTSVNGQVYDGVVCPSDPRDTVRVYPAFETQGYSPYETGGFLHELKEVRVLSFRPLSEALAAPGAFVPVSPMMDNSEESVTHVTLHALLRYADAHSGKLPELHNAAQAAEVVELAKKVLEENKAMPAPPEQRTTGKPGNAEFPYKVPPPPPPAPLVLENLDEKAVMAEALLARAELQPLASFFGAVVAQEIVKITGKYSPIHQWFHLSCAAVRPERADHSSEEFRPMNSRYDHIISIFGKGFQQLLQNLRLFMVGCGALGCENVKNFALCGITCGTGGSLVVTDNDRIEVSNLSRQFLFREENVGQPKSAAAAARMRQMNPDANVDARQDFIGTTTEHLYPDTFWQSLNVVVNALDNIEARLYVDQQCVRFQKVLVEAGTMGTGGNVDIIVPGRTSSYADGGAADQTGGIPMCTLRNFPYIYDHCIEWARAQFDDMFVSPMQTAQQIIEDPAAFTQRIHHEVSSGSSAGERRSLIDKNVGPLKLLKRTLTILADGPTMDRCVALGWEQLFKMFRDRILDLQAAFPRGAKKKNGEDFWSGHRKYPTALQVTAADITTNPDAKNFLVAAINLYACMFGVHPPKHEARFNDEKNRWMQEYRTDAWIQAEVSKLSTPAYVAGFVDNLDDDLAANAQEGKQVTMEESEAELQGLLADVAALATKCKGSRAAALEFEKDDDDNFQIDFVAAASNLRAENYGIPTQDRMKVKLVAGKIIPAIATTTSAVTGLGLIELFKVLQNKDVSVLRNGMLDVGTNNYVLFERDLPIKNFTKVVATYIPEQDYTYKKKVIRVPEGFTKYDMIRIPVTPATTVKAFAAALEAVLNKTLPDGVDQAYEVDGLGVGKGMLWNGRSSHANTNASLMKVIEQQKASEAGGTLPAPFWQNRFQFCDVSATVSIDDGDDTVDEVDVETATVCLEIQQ
# [3] = target: AMP-activated protein kinase, AMPK (Homo sapiens) (UniProt P54646+O43741+P54619+Q9UGJ0+Q9Y478+Q13131+Q9UGI9); experiment: AMP-dependent Kinase enzyme assay. An in vitro enzyme assay that detects ADP turnover that is directly proportional to AMPK activity. This uses naive AMPK that is activated during the assay with MK-8722; assay type: functional; conditions: 30 µM
# [4] = target: Sialic acid-binding Ig-like lectin 9 (Homo sapiens) (UniProt Q9Y336); experiment: Hs-Siglec9 ALPHAscreen SOP 20170721; conditions: 10 µM
# Sequence of Sialic acid-binding Ig-like lectin 9 (Homo sapiens) (Q9Y336 whole entry): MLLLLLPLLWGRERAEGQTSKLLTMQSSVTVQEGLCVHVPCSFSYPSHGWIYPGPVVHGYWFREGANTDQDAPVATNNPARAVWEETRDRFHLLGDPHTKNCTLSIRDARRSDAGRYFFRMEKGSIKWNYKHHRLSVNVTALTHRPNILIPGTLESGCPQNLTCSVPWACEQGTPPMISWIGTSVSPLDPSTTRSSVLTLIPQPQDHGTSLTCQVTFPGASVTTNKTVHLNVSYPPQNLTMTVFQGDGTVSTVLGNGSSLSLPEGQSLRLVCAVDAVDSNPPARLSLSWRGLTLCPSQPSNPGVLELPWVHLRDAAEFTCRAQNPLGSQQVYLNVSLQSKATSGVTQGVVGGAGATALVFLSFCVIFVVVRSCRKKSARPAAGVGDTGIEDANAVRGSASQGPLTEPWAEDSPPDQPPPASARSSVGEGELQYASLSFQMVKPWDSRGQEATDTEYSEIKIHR
# [5] = test system: Trypanosoma cruzi; experiment: Trypanosoma cruzi phosphomannomutase and mannose-1-phosphate guanylyltransferase assay; assay type: functional; conditions: 10 µM
# [6] = target: T2, Arginase-2, mitochondrial (Homo sapiens) (UniProt P78540); experiment: in vitro enzyme assay to detect the production of urea directly proportional to the activity of Arginase II; assay type: functional; conditions: 33.3 µM; note: in the data most compounds retested in dose-response had high values
# T2 sequence (whole entry): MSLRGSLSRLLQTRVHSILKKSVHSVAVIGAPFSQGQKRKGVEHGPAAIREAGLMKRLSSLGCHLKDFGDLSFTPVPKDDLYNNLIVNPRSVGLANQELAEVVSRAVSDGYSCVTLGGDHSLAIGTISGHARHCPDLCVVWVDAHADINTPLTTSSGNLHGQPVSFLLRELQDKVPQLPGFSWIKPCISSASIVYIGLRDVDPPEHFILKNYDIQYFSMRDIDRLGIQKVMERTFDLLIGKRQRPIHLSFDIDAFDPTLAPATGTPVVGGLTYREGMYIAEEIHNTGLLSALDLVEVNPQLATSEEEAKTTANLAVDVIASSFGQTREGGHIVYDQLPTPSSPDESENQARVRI
# [7] = target: T3, Proteasome subunit beta (Trypanosoma cruzi) (UniProt O96673); experiment: Trypanosoma cruzi proteasome chymotrypsin-like activity (TcProtChymo) assay.; note: in the data most compounds retested in dose-response had high values; assay type: functional; conditions: 9.37 µM
# T3 sequence (whole entry): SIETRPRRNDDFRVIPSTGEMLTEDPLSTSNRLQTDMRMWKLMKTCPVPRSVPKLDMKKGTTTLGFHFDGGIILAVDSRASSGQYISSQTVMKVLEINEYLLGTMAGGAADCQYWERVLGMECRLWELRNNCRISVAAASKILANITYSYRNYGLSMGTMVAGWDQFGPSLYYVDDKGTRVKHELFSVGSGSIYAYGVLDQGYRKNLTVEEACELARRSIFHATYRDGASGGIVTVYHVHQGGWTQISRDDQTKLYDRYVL
# [8] = organism: Homo sapiens; experiment: To identify inhibition of the IFN signalling (Jak-Stat) pathway via expression of an eGFP reporter gene under the control of an IFN-stimulated response element (ISRE) containing MxA promoter.; assay type: functional; conditions: 30 µM
# [9] = target: T4, Tyrosyl-tRNA synthetase, putative (Trypanosoma cruzi (strain CL Brener)) (UniProt Q4DSP6); experiment: Trypanosoma cruzi tyrosyl tRNA synthetase (TcYRS) _High Tyrosine SOP; assay type: functional; conditions: 30 µM; note: in the data most compounds retested in dose-response had high values
# T4 sequence (whole entry): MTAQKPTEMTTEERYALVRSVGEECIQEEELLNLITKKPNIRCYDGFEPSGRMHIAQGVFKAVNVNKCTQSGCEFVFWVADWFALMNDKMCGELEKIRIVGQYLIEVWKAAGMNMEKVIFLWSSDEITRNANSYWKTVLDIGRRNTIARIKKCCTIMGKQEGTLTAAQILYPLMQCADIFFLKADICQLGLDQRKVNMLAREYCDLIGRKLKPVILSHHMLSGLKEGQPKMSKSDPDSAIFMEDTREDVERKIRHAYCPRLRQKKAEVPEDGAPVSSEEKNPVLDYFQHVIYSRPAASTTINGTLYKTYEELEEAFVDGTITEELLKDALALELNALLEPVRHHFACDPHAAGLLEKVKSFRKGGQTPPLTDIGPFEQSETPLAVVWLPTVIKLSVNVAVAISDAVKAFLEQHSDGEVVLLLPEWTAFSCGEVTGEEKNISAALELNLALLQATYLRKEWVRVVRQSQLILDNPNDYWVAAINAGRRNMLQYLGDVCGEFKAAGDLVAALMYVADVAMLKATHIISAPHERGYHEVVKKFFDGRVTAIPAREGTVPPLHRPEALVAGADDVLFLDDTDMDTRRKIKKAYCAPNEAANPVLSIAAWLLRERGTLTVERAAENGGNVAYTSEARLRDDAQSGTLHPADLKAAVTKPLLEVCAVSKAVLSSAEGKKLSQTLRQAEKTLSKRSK
# [10] = target: T4, Tyrosyl-tRNA synthetase, putative (Trypanosoma cruzi (strain CL Brener)); experiment: Trypanosoma cruzi tyrosyl tRNA synthetase (TcYRS) SOP; assay type: functional; conditions: 30 µM
# [11] = target: Chromo domain-containing protein 1 (Saccharomyces cerevisiae (strain ATCC 204508 / S288c) (Baker's yeast)) (UniProt P32657); experiment: ScCHD-1 Enzyme Inhibition Assay; assay type: functional; conditions: 30 µM; note: in the data most compounds retested in dose-response had high values
# Sequence of Chromo domain-containing protein 1 (Saccharomyces cerevisiae (strain ATCC 204508 / S288c) (Baker's yeast)) (P32657 whole entry, the tested form may be a part): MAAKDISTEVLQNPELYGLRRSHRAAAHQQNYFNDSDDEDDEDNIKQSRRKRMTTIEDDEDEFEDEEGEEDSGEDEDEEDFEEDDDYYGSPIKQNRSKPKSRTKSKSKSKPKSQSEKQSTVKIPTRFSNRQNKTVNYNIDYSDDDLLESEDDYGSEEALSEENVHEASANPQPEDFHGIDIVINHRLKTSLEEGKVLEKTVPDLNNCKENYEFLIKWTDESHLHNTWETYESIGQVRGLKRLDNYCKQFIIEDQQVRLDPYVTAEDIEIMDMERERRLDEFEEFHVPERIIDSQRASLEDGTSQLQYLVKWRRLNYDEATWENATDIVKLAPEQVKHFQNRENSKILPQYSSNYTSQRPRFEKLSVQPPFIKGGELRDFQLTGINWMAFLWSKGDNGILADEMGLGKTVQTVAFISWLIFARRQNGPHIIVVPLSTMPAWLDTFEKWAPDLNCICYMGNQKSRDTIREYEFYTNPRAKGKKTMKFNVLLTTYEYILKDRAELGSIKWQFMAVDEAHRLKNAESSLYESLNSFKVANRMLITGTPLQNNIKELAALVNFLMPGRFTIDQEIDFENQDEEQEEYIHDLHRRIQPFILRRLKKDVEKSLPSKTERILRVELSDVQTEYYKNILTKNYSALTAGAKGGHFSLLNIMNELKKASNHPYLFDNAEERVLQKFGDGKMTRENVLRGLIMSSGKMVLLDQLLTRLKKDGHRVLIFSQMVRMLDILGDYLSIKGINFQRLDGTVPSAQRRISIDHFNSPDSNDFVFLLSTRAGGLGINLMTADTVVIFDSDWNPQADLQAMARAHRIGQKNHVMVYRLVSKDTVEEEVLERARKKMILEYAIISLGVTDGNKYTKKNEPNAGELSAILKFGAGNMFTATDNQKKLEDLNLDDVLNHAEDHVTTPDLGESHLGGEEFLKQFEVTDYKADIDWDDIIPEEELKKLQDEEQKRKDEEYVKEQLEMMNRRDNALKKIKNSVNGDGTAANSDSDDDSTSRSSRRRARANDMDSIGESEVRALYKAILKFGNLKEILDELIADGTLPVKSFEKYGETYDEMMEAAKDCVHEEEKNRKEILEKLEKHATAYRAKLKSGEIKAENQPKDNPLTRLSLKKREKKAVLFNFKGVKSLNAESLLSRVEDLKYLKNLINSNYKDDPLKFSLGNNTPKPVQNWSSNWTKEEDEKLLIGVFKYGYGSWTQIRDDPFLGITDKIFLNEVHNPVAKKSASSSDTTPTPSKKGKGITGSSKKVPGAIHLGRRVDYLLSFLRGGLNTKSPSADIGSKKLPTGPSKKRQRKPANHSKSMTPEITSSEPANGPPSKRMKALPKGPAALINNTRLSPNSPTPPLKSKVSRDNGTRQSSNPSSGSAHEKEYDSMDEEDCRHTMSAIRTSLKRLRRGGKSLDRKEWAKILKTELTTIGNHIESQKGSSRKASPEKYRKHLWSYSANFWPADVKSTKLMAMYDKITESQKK
SMILES,Percent Effect [1] [%],Percent Effect [2] [%],Percent Effect [3] [%],Percent Effect [4] [%],Percent Effect [5] [%],Percent Effect [6] [%],Percent Effect [7] [%],Percent Effect [8] [%],Percent Effect [9] [%],Percent Effect [10] [%],Percent Effect [11] [%]
Cc1oc(-c2ccco2)nc1CC(=O)N1CCC(C(O)C(F)(F)F)CC1 (stereo unspecified),-2.39,0,-2.68,2.74,6.76,-4.42,-5.58,-30,-0.952,9.41,-13.1
Cn1cc(CNCCn2cccn2)c(-c2cccnc2)n1,-3.75,0,-3.89,-4.32,-1.66,0.744,13.8,-1.72,-1.07,1.24,2.43
CC(C)(C)c1noc(CN2CCCN(Cc3cccs3)CC2)n1,-4.7,10.4,2.92,-6.09,-3.75,0.356,1.69,30,6.8,12.2,-5.35
COc1ccccc1C(=O)N1CC(Cc2nccc3ccn(C)c23)C1,-7.05,17.6,2.79,6.36,4.15,-2.09,6.4,13.2,6.45,14.3,-16.6
CC(NC(=O)NCCCn1ccnc1)c1ccc2c(c1)OCCCO2 (stereo unspecified),-3.41,2.7,-7.49,-2.67,-8.08,5.36,-0.539,12.7,1.98,1.22,2.18
Cc1ncc2c(n1)CN(Cc1nnc(Cc3ccccc3)o1)CC2,-2.29,24.3,-11.8,1.92,5.66,4.99,13.8,-0.54,29.7,28.1,-9.78
COc1ccc(CNC2CCCN(Cc3noc(C)n3)C2)cc1F (stereo unspecified),-10.4,10.4,0.711,4.31,-5.06,-3.2,-1.01,32.5,0.971,-2.44,-5.61
CC(=O)N1CCN(C(=O)CN2CCc3c(ncn3C3CC3)C2)CC1,-0.513,19,-1.56,-4.08,1.33,5.38,17.5,11.7,1.04,5.06,-19.7
c1cnc(N2CCOCC3(CCCN(CC4CC4)C3)C2)cn1 (stereo unspecified),-1.84,5.33,1.73,4.28,-1.74,-52.5,6.84,-10.7,4.17,5,-4.17
CCC(=O)NC1CCN(c2cccc(CC)c2)CC1,-7.28,3.8,2.12,-4.76,1.13,-1.5,4.97,16.9,3.12,-10.1,-27.3
CSCc1cccc(S(=O)(=O)NCCCn2ccnc2)c1,-5.68,-23.4,-1.48,6.2,1.67,-6.9,2.16,2.79,7.53,21,-1.53
CCN(CC)CCNc1ncc(-c2cc(C)no2)c(-c2ccoc2C)n1,-7.13,20.3,6.82,3.2,2.77,-3.94,8.74,0.0946,5.38,14.3,-20.7
CC(C)n1c(=O)nc2n1C(=O)N(c1ccc(F)cc1)C2,-3.14,13.2,0.365,6.05,0.682,-2.37,13.9,-9.89,4.25,7.79,-5.52
COc1cc(CN(C)C(=O)Nc2cc(C)on2)ccc1SC,-9.88,5.41,-3.24,0.0571,-2.73,-24.2,21.6,6.33,9.9,1.22,-2.37
Cc1noc(C2CCCCN2C(=O)NC2CCCC2)n1 (stereo unspecified),1.58,7.89,5.88,-7.67,-9.25,-2.37,21.8,0.903,2.13,2.6,-4.56
O=C1CCC2(CCCN(C(=O)c3cscn3)C2)CN1CCc1c[nH]cn1 (stereo unspecified),-3.15,7.79,-3.24,13.5,6.98,-9.65,15.1,-31.6,5.38,13.6,-5.62
